The results in this text go back to PubChem BioAssay (NCATS).

Several values for one entry are separate records, joined by “and”; a condition that tells them apart may be missing. Identical values can stand only once. Records with an inconclusive call do not appear. A call without a number means that no potency is given here. More than one record can exist for a structure, and the calls need not agree. Activity calls are given as the source filed them. The call rests on the fitted dose curve; in most records, active means well fitted inhibition curve with a large enough effect; inconclusive means small, poorly fitted or top-dose-only effect; inactive means no such curve, though single readings can be large or run the other way.
Potency means the concentration at half of the fitted maximal effect.

Sequence of M-phase phosphoprotein 8 (Homo sapiens) (Q99549 whole entry, looked up): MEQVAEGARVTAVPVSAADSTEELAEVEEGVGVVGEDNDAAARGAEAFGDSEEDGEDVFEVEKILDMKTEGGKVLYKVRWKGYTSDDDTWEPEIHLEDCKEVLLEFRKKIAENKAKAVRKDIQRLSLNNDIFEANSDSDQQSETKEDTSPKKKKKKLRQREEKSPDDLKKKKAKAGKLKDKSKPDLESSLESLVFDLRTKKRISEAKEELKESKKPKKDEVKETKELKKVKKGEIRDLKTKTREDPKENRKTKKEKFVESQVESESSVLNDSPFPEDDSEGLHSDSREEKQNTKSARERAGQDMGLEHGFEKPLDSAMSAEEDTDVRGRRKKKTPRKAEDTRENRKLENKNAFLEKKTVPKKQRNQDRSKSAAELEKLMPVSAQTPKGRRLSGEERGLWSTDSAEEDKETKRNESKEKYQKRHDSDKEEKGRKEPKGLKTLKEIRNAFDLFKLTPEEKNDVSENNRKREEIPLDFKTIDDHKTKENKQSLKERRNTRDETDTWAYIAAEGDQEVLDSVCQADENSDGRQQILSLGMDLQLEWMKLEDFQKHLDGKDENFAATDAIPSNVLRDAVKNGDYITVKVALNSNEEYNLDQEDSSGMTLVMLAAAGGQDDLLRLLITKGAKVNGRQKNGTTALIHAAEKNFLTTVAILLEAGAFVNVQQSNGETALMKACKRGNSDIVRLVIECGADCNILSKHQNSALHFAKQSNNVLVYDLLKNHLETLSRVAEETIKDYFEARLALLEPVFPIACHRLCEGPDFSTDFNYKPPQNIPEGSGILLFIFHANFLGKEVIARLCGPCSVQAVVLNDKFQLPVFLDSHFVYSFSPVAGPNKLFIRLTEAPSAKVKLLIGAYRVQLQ

This assay has as its target M-phase phosphoprotein 8 (Homo sapiens) (UniProt Q99549). Description: qHTS Validation Assay for Inhibitors for MPP8 Chromodomain Interactions with Methylated Histone Tails (AID 488949). Further: nearly all actives have a fitted effect of over 55% in size. Particulars: AlphaScreen MPP8 binding to H3K9me3 peptide; series mostly up to 57.1 µM. From the text:
As our understanding of epigenetics expands, it is becoming clear that players in this field are potential targets for drug development. This area of epigenetic therapy has established applications for the treatment of cancer and neurological diseases. We have been involved in this field for a number of years and have performed high-throughput screens to identify the first small molecule inhibitors of protein methyltransferases. These methyltransferases target multiple substrates, and thus regulate many arms of an epigenetic pathway. The methylation of different substrates often generates docking sites for effector proteins that harbor binding domains (chromo, tudor, PHD, MBT and ANK repeats). It has been proposed that the binding sites generated for different proteins by these post-translational modifcations mediate downstream effects on chromatin. Consistent with this theory, di- and tri-methylation of histone H3K9 facilitates the binding of heterochromatin protein HP1. The HP1 protein harbors a chromodomain that is responsible for the methyl-dependent interaction between HP1 and lysine 9 of histone H3. HP1 was first described in flies as a heterochromatin associated protein that can regulate gene silencing. It harbors a chromodomain that binds H3K9me3. In addition, it harbors a chromoshadow domain that interacts with a large number of proteins that are involved in heterochromatin formation and gene repression. There are three highly related HP1 isoforms. All three variants are associated with pericentric heterochromatin and it is not clear whether they have specific or redundant functions. MPP8 is also involved in the repression of gene in euchromatic regions (unpublished data) and like HP1 its chromodomain binds H3K9me3. MPP8 harbors an ankyrin repeat region that is likely involved in binding and recruiting interacting proteins with transcriptional repressive function, much like the chromoshadow domain of HP1 does. We hypothesize that by inhibiting specific protein-protein interactions we will be able to develop compounds that block a single arm of an epigenetic pathway. The specificity attained by blocking a single protein-protein interaction will be far greater than that attained by blocking the enzyme that regulates one of many interactions. Low-affinity protein-protein interactions (Kd in the single- to double-digit micromolar range) such as those discussed here have been very difficult to assay by traditional techniques such as fluorescence polarization or fluorescence resonance energy transfer. We have developed a sensitive chemiluminescence-based assay (Quinn, et al. 2009), which serves as the starting point for this project. The following is a validation assay to identify lead compounds that can block methyl-dependent protein-protein interactions (specifically MPP8), which can be used as probes to analyze these methyl-driven interactions and perhaps even developed into targeted epigenetic therapies. Assay Provider: Mark T. Bedford, MD Anderson Screening Center PI: Austin, C.P. Screening Center: NIH Chemical Genomics Center [NCGC]
To each well, 2 uL of MPP8 protein (final 50 nM) and 1 uL biotinylated histone peptide trimethylated at Lys9 [b-H3(1-18)K9me3] (final 50 nM) was added in 1x PBS buffer, pH 7.4, containing 0.01% Tween-20 using a nanoliter dispenser. Formation of a protein-peptide complex proceeded at room temperature for 30 min. A Kalypsys pin-tool was employed to transfer 23 nL of library compound solution in DMSO to each well. Aurintricarboxylic acid (ATA) was used as an intraplate control with a 12-point titration in duplicate. Following a 30 min incubation of the protein-peptide complex with compounds at room temperature, a mixture of 40 ug/mL each streptavidin-coated donor and nickel chelate acceptor AlphaScreen beads (final 10 ug/mL) was added in a 1 uL dispense for a final volume of 4 uL. Plates were incubated protected from the light for 30 min at room temperature. […]
On the technique in general: In qHTS, concentration-response curves come from the screen itself.
For `CC(N)=NCCCC[C@@H](N)C(=O)O`, the Potency result was “inactive”.
As to `C=C1C[C@@]23CC[C@H]4[C@@](C)(CCC[C@@]4(C)C(=O)O)[C@@H]2CC[C@]1(O)C3`, the Potency result is “inactive”.
For `CC(=O)[C@H]1CCC2C3CC=C4C[C@@H](OS(=O)(=O)O)CC[C@]4(C)C3CC[C@@]21C` (stereo not given in full) the value was “inactive”; for `NCCNS(=O)(=O)c1cccc2c(Cl)cccc12`, “inactive”; for `Nc1ccc(-c2ccc3ccccc3n2)cc1`, “inactive”.
To `N[C@@H](Cc1c[nH]c2ccccc12)C(=O)O` belongs “inactive”; to `CC(C)[C@@H]1CC[C@@H](C)C[C@@H]1P(=O)(c1ccccc1)c1ccccc1`, “inactive”.
For `CCOC(=O)C12CC1/C(=N/O)c1ccccc1O2` (stereo not given), the Potency entry is “inactive”.
To `CC1CCN=C(N)S1` (stereo not given) belongs “inactive”.
As to `N#CC(=C(\N)Sc1ccccc1N)/C(C#N)=C(/N)Sc1ccccc1N`, the Potency entry was “inactive”.
Take `CC(C)(C)NCC(O)COc1cccc2[nH]c(=O)[nH]c12` (stereo not given): the Potency result is “inactive”.
To `CCCCCC(O)CCCC(=O)O` (stereo not given) belongs “inactive”.
For `O=c1[nH]c2ccccc2c2ccccc12` the value was “inactive”; for `CC(=O)NCCc1c[nH]c2ccc(O)cc12`, “inactive”.
To `O=c1cc(-c2ccccc2F)[nH]c2cc3c(cc12)OCO3` belongs “inactive”; to `NC[C@@H]1O[C@H](c2ccccc2)Cc2c1ccc(O)c2O`, “inactive”.
`N[C@H](C(=O)O)c1cc(O)cc(O)c1`: the Potency result is “inactive”.
For `CNc1ncnc2c1ncn2[C@H]1C[C@H](OP(=O)(O)O)[C@@H](COP(=O)(O)O)O1` the value was “inactive”.
To `O=C(O)c1cc2cc(F)ccc2[nH]1` belongs “inactive”; to `O=C(O)C1=CC(=C(c2ccc(O)c(C(=O)O)c2)c2ccc(O)c(C(=O)O)c2)C=CC1=O`, 178 nM (active) and 238 nM (active).
To `CC#CCOC(=O)c1c(C)nc2sc3c(c2c1N)CCC(O)C3` (stereo not given) belongs “inactive”; to `N=C(N)SCCN`, “inactive”; to `Cc1ccc([N+](=O)[O-])cc1S(=O)(=O)N(C)C`, “inactive”.
Turning to `CC(O)C(O)[C@H]1CNc2nc(N)[nH]c(=O)c2N1` (stereo not given in full), the Potency entry is “inactive”.
For `Cc1ccc2c(c1)C(N1CCN(C)CC1)=Nc1cccnc1N2` the value was “inactive”; for `NC(N)=[N+]1CCc2ccccc2C1`, “inactive”.
For `C=CCN1CCc2c(cc(O)c(O)c2Br)[C@@H](c2ccccc2)C1` the value was “inactive”; for `NC(=O)CC[C@H](N)C(=O)O`, “inactive”.
For `CN(C)CCC(c1ccc(Br)cc1)c1ccccn1` (stereo not given) the value was “inactive”; for `COc1cc(C(O)C(=O)O)ccc1O` (stereo not given), “inactive”.
With `O=C(O)c1cccnc1C(=O)O`, the Potency result was “inactive”.
For `CN(C)CCCc1cc(C(=O)Nc2ccc(-c3ccncc3)cc2)ccc1O` the value was “inactive”.
To `CC(=O)NNC(=O)N1Cc2ccccc2Oc2ccc(Cl)cc21` belongs “inactive”.
For `NS(=O)(=O)c1cccc2c1c([N+](=O)[O-])cc1nc(O)c(O)nc12` the value was “inactive”.
Regarding `COC(=O)C1=C(C)NC(C)=C([N+](=O)[O-])C1c1ccccc1C(F)(F)F` (stereo not given), the Potency entry is “inactive”.
For `C/C(=C\c1ccc(C(=O)O)cc1)c1ccc2c(c1)C(C)(C)CCC2(C)C` the value was “inactive”; for `CN(C)S(=O)(=O)c1ccc2c(c1)/C(=C/c1cc3c([nH]1)CCCC3)C(=O)N2`, 17.8 µM (active) and inactive.
For `NC(=O)c1ccccc1`, the Potency entry is “inactive”.
To `C[C@@H](NCCc1ccc(O)cc1)[C@@H](O)c1ccc(O)cc1` belongs “inactive”.
On to `CCCCCC[C@@H]([C@@H](C)O)n1cnc2c(N)ncnc21`, for which the Potency entry is “inactive”.
